# According to PubChem BioAssay (NCI):
# The panel holds about 83,000 compounds, 20% with a hit somewhere; the sample as a whole holds those more often.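 48-hour exposure, single concentration, 96-well plates; percent growth endpoint where 0 means no net growth. Active: below 10.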 Calls of active or inactive are those of the source.
# Test system: PC-3 prostate
# Test: NCI-60 one-dose screen, 48 h (100 = growth as untreated, 0 = no growth, -100 = all killed)
# Conditions: 10 µM unless noted
# Description: Growth inhibition of the PC-3 human tumor cell line is measured as a screen for anti-cancer activity. Cells are grown in 96 well plates and exposed to the test compound for 48 hours. Compounds are tested at a single concentration, which is 10^-5 M for most compounds. The reported endpoint is percent growth (GI% or GIPRCNT), where numbers from 0 - 100% represent growth inhibition, and numbers from -100% - 0 represent cell death. For example, a value of 40 represents 60% growth inhibition. A value of 0 means no net growth occurred over the course of the experiment. A value of -40 indicates 40% of cells at the beginning of the experiment died by the end of the experiment. A value of -100 means all cells are dead at the end of the experiment.
# NCI-60 Human Tumor Cell Lines Screen was performed using the standard one-dose NCI protocol, which is described in more detail at https://dtp.cancer.gov/discovery_development/nci-60/default.htm.
# Compounds with GIPRCNT values below 10 were considered active. Activity score was based on GIPRCNT using the following formula: […]
# Score is 0 for GIPRCNT values of 100 or above, 50 for GIPRCNT values of 0, and 100 for GIPRCNT values of -100.
row,Structure (SMILES),growth
1,Cc1ccc2c(n1)C(=O)C(Cl)=C(Nc1ccccc1C(C)C)C2=O,53.9% (inactive)
2,S=C(c1cccs1)N1CCN(c2cccc(Cl)c2)CC1,89.5% (inactive)
3,N#Cc1c(Nc2cccc(Cl)c2)sc(C(=O)c2cc3cc(Cl)ccc3o2)c1N,62.8% (inactive)
4,CN1CCN(Cc2ccc(NC(=O)c3cncc(C#Cc4cnccc4C#N)c3)cc2C(F)(F)F)CC1,91.7% (inactive)
5,Fc1cc(-c2nnc3n2NC(=Nc2ccc(Cl)cc2)CS3)c(Cl)cc1Cl,111% (inactive)
6,CCCCCCn1c(-c2ccc(C(=O)O/N=C(\N)c3ccc4c(c3)OCO4)cc2)nc(-c2ccccc2)c1-c1ccccc1,23.2% (inactive)
7,O=C(Nc1ccc(OS(=O)(=O)c2ccc(F)cc2)cc1)c1ccc(Cl)cc1,91.8% (inactive)
8,O=S(=O)(NCCCNc1cc(-c2c(-c3cccc(O)c3)nc3sccn23)ccn1)c1cccc2ccccc12,30.4% (inactive)
9,COc1ccc(N2C(=O)C(Oc3ccccc3)C2c2ccc(C)cc2)cc1 (stereo not given),97.6% (inactive)
10,CCCCCCCCCCCCCCCCCCOc1ccccc1CCCOP(=O)(O)OCC[N+](C)(C)C,0.281% (active)
11,O=C1c2cccc3cccc(c23)C(=O)N1N1C(=O)c2cccc3c(NC4CCCCC4)ccc(c23)C1=O,83.6% (inactive)
12,CCOC(=O)C1=C(N)Oc2c(sc3c(C)cccc23)C1c1ccc(Cl)cc1 (stereo not given),16.6% (inactive)
13,FC(F)(F)c1cc(Nc2ccc3c(OCCCN4CCOCC4)cccc3n2)ccc1Cl,33.5% (inactive)
14,CNC(=O)c1cc(-n2ccc3cc(NC(=O)c4ccc(N5CCOCC5)c(C(F)(F)F)c4)ccc32)ccn1,18% (inactive)
15,CNC(C)[C@H]1CCC2C3CCC4C[C@@H](N(C)C(=O)c5ccccc5)CC[C@]4(C)C3CC[C@@]21C (stereo not given in full),16.3% (inactive)
16,CCCCCCNC(=O)Oc1ccc(/C(=C(\C)c2ccc(Cl)cc2)c2ccc(OCCCN(C)C)cc2)cc1,79.6% (inactive)
17,CCOC(=O)C1=C(N)Oc2c(sc3c(C)cccc23)C1c1ccc(F)cc1 (stereo not given),12% (inactive)
18,COc1cc(-c2nc3sccn3c2-c2ccnc(NCCCNS(=O)(=O)c3ccc(F)cc3)n2)ccc1F,46.8% (inactive)
19,COc1cccc(OC)c1C(=O)N[C@@H]1C(=O)N2[C@@H]1SC(C)(C)[C@@H]2C(=O)O,86.3% (inactive)
20,COc1ccc(NC2=C(Br)C(=O)C(C)=C(C)C2=O)cc1,73.1% (inactive)

row,Structure (SMILES),growth
1,O=C1/C(=C/c2ccccc2[N+](=O)[O-])Oc2ccc(O)c(O)c21,44.5% (inactive)
2,Cc1ccc(C(CC(=O)O)c2c(C)[nH][nH]c2=O)cc1 (stereo not given),105% (inactive)
3,CCOC(=O)Cn1c(=O)c2c(c3ccccc3n2C)n2nnc(-c3ccccc3)c12,103% (inactive)
4,c1ccc2c(c1)Nc1ccncc1S2,91.2% (inactive)
5,NC[C@@H]1O[C@H](O[C@@H]2[C@@H](CO)OC(O[C@@H]3[C@@H](O)[C@H](N)C[C@H](N)[C@H]3OC3O[C@H](CN)[C@@H](O)[C@H](O)[C@H]3N)[C@@H]2O)[C@H](N)[C@@H](O)[C@@H]1O (stereo not given in full),111% (inactive)
6,C[C@H](C(=O)Nc1ccc(S(N)(=O)=O)cc1)S(=O)(=O)c1ccccc1,101% (inactive)
7,CCc1ccc(Oc2c(-c3ccc(OCc4ccc(Cl)cc4)cc3O)nn(C)c2C(F)(F)F)cc1,-6.54% (active)
8,CN1CCN(c2ccc(-c3cc4c(Nc5ccc(F)c(Cl)c5)ncnn4c3)cc2)CC1,80.8% (inactive)
9,COc1ccc(OC)c(/C=C/C(=O)N/N=C/c2ccccc2)c1,63.5% (inactive)
10,O=c1n(Cc2ccc3ccccc3c2)ccn1Cc1ccc2ccccc2c1,94.4% (inactive)
11,Clc1ccc2c(c1)N(CCCN1CCCC1)c1ccccc1S2,18.6% (inactive)
12,CCc1ccc(Oc2c(-c3ccc(OCCc4cccc(C(F)(F)F)c4)cc3O)n[nH]c2C(F)(F)F)cc1,46.1% (inactive)
13,CCCCCCN(CCCCCC)c1ccc(/C=C2/SC(=O)NC2=O)c(C)c1,69.8% (inactive)
14,N#Cc1c(-c2ccc(Cl)cc2)nc2c(c(-c3ccccc3)nn2-c2ccccc2)c1-c1ccc(O)cc1,12% (inactive)
15,COc1cc2cc(Oc3ccc(NC(=O)Nc4cccc(C(F)(F)F)c4)cc3)c(C)nc2cc1OCCN1CCOCC1,15.7% (inactive)
16,CCN(CC)CCNC(=O)c1cn2ncnc(Oc3ccc(NC(=O)Nc4ccc(Cl)c(C(F)(F)F)c4)cc3)c2c1C,-79.2% (active)
17,NCCOc1ncccc1/C=C1\C2C=CC=CC2C2C=CC(F)=CC12 (stereo not given),33.9% (inactive)
18,Cc1nc(/N=C(\N)NC(=O)Nc2ccccc2Cl)sc1C,33.1% (inactive)
19,COc1ccc2c(c1)nc(NNC(=O)c1cnccn1)c1cccn12,39.4% (inactive)
20,CCCCCCNC(=O)Oc1ccc(/C(=C(\C)c2ccc(OC)cc2)c2ccc(OCCN3CCCCC3)cc2)cc1,54.1% (inactive)
